In experiment [1] the test system is Plasmodium falciparum Sir2 (PF13_0152, Sir2A). As to the kind of experiment: Plasmodium falciparum Sir2A binding compounds – biochemical, small-molecule microarray, 635 nm fluorescence, primary screen (AID 1098).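 Also: score merges spot fluorescence intensity with its signal-to-noise ratio.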 As to conditions: fluorescence 635 nm, higher = more signal.
Experiment [2] can be described thus: probe aDKK1 binding to arrayed compounds – biochemical, biotinylated probe, 635/667 nm fluorescence, primary screen (AID 1099).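 Also: score merges 667nm spot fluorescence with signal to noise across triplicate slides.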 The settings on record: small-molecule microarray, higher = more signal.
The nature of experiment [3]: probe aCHRDL2 binding to arrayed compounds – biochemical, biotinylated probe, 635/667 nm fluorescence, primary screen (AID 1100). As to conditions: small-molecule microarray, higher = more signal.
A short description of experiment [4]: change in splice reporter luminescence, either direction, cell-based, HEK293, spliceosome inhibition project, primary screen (AID 1101).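 Also: HEK293 cells carrying a splicing-competent luciferase reporter gene; test concentration not given here.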 As to conditions: HEK293 splicing luciferase reporter, 24 h, higher = more signal, called active from +8 up or from −8 down. Background: In a reporter assay the amount or activity of a reporter protein is the signal.
Experiment [5] deals with Fibroblast growth factor 10 (Homo sapiens) (UniProt O15520). Kind of experiment: compounds binding fibroblast growth factor 10 – biochemical, small-molecule microarray, 635 nm fluorescence, primary screen (AID 1102). As to conditions: FGF10 binding, fluorescence 635 nm, higher = more signal.
The subject of experiment [6] is glycogen synthase kinase-3 (GSK3A per assay name; protocol says GSK3B). As to the kind of experiment: compounds binding glycogen synthase kinase-3 – biochemical, small-molecule microarray, 635 nm fluorescence, GSK3A, primary screen (AID 1103). Also: the record names both GSK3A and GSK3B. The settings on record: fluorescence 635 nm, higher = more signal.
For experiment [7], the target named is Epidermal growth factor receptor (Homo sapiens) (UniProt P00533). As to the kind of experiment: compounds binding epidermal growth factor receptor – biochemical, small-molecule microarray, 635 nm fluorescence, primary screen (AID 1104).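 Also: score merges 667 nm emission intensity with spot signal to noise over triplicate slides.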 As to conditions: EGFR binding, higher = more signal.
Experiment [8] concerns the target Follistatin-related protein 3 (Homo sapiens) (UniProt O95633). Kind of experiment: compounds binding follistatin-related protein 3 – biochemical, small-molecule microarray, 635 nm fluorescence, primary screen (AID 1105).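 Also: score merges emission near 667 nm and signal to noise per printed spot across three slides.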 As to conditions: FSTL3 binding, higher = more signal.
In experiment [9] the target is Dickkopf-related protein 1 (Homo sapiens) (UniProt O94907). Kind of experiment: small molecules binding DKK1 protein – biochemical, small-molecule microarray, 635 nm fluorescence scan, primary screen (AID 1106).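 Also: score merges emission near 667 nm with signal to noise over three replicate slides.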 The settings on record: higher = more signal.
The test system of experiment [10] is Inhibin beta A chain (activin A). Kind of experiment: small molecules binding activin A – biochemical, small-molecule microarray, 635 nm fluorescence scan, primary screen (AID 1107).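 Also: mouse activin A protein probed at 4.33 µg/mL on printed slides; score merges bound-protein fluorescence near 667 nm with spot signal-to-noise.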 As to conditions: INHBA, higher = more signal.
In experiment [11] the test system is Human papillomavirus type 1a protein E7 (residues 44-93). Kind of experiment: small molecules binding HPV E7 44-93 – biochemical, small-molecule microarray, residues 44-93, 635 nm fluorescence, primary screen (AID 1108).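 Also: E7 fragment applied at 1 µg/mL in TBST for 1 h at 4 C; score combines spot fluorescence with its signal to noise ratio.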 The settings on record: fluorescence 635 nm, higher = more signal.
The nature of experiment [12]: hepatitis C replication reporter changes, two-sided – Huh7 cells, luciferase reporter, HCV replication inhibitor project, primary screen (AID 1109).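 Also: huh7 hepatoma cells harbouring a luciferase neomycin HCV replicon reporter; luciferase luminescence as measure of HCV replicon replication; test concentration not given here.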 As to conditions: Huh7 HCV replicon luciferase reporter, 48 h; higher = more signal.
The target in experiment [13] is Left-right determination factor 2 (Homo sapiens) (UniProt O00292). Kind of experiment: small molecules binding LEFTY2 protein – biochemical, small-molecule microarray, 635 nm fluorescence scan, primary screen (AID 1110). As to conditions: higher = more signal.
Experiment [14] addresses Calmodulin-1 (Homo sapiens) (UniProt P0DP23). Kind of experiment: small molecules binding calmodulin-1 with EGTA – biochemical, small-molecule microarray, Cy5-labelled CALM1, profiling panel (AID 1111).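 Also: labelled calmodulin applied in Tris saline Tween buffer holding calcium plus EGTA and DTT.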 As to conditions: Cy5-CALM1 binding fluorescence, higher = more signal.
For experiment [15] the target is unchanged. As to the kind of experiment: small molecules binding Ca-loaded calmodulin-1 – biochemical, small-molecule microarray, Cy5-labelled CALM1, plus calcium, artefact control for SMM control-protein annotation, profiling panel (AID 1112).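 Also: score merges spot fluorescence with signal to noise from triplicate slides.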 As to conditions: Cy5-CALM1 binding fluorescence, higher = more signal.
Experiment [16] can be described thus: probe aWnt5a binding to arrayed compounds – biochemical, biotinylated probe, 635/667 nm fluorescence, primary screen (AID 1113).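 Also: score merges 667 nm fluorescence intensity with signal-to-noise per printed feature.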 As to conditions: small-molecule microarray, higher = more signal.
Experiment [17] in a line: probe aShh binding to arrayed compounds – biochemical, biotinylated probe, 635/667 nm fluorescence, primary screen (AID 1114).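 Also: probe is biotin-labelled aShh protein from a stem cell growth factor screen; measures binding of labelled protein to compounds printed on the slide; score merges feature fluorescence at 667 nm with signal-to-noise.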 As to conditions: small-molecule microarray, higher = more signal.
The nature of experiment [18]: probe aNog binding to arrayed compounds – biochemical, biotinylated probe, 635/667 nm fluorescence, primary screen (AID 1115).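 Also: probe is biotinylated aNog protein used at 0.15 µg/mL for 1 h at 4 C; z-score combines 667 nm fluorescence of each spot with its signal to noise.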 As to conditions: small-molecule microarray, higher = more signal.
Experiment [19] deals with Torsin-1A-interacting protein 1 (Homo sapiens) (UniProt Q5JTV8). As to the kind of experiment: compound microarray binding of lysate hLAP1 – cell lysate, small-molecule microarray, COS7 lysate, 635/667 nm fluorescence, primary screen (AID 1116). As to conditions: 635 nm fluorescence, higher = more signal.
Experiment [20] has as its target Alpha-bungarotoxin (Bungarus multicinctus) (UniProt P60615). As to the kind of experiment: compounds binding labelled alpha-BTX control protein – biochemical, small-molecule microarray, Alexa647 label, 635/667 nm fluorescence, artefact control for SMM control protein annotation, profiling panel (AID 1117). As to conditions: alpha-BTX-A647 binding fluorescence, higher = more signal.

Structures are written as SMILES. Where “and” joins values, the source holds several entries; their conditions need not be identical. Identical values can stand only once. Calls of active or inactive are those of the source.

Chain of Epidermal growth factor receptor (Homo sapiens) (P00533 whole entry, looked up): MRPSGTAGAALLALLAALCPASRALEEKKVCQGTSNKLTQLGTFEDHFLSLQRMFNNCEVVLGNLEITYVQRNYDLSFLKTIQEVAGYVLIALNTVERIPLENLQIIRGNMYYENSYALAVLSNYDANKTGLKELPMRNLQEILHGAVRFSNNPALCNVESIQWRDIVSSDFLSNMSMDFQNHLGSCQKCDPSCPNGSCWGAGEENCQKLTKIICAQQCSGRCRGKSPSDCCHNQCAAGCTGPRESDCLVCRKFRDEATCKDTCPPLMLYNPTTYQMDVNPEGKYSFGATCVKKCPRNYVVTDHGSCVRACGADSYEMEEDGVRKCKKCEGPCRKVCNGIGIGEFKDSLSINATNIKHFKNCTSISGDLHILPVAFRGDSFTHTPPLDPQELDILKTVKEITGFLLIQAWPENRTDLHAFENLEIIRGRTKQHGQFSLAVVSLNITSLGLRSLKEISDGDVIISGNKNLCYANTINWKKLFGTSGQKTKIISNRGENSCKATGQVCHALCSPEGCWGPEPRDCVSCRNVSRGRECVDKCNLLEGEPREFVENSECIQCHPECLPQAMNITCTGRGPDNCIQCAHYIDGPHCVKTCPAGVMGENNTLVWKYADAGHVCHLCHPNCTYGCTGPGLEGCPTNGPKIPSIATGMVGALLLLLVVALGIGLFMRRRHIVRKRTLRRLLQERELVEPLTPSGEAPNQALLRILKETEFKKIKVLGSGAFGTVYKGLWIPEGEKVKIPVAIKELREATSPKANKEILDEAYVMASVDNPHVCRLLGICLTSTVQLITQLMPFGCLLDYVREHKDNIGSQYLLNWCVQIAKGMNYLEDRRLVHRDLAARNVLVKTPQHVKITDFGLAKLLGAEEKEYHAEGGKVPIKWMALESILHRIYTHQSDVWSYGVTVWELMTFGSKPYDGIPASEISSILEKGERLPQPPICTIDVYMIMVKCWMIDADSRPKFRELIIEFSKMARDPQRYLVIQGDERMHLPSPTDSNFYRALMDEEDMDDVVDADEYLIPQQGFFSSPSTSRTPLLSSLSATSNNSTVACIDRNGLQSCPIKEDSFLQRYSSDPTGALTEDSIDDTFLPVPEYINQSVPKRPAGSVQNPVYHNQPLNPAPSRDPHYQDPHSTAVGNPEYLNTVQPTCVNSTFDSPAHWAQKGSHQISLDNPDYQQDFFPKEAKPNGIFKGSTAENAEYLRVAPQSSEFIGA
Chain of Left-right determination factor 2 (Homo sapiens) (O00292 whole entry, looked up): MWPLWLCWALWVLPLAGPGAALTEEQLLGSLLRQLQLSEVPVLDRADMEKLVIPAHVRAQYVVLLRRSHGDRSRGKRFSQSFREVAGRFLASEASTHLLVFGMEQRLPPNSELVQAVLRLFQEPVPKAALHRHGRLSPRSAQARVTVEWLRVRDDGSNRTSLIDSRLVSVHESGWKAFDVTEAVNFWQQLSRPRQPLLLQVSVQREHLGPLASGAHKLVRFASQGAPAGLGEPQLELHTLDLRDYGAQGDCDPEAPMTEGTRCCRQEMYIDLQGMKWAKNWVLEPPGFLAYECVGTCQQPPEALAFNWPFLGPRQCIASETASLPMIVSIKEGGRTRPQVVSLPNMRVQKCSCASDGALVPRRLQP
Chain of Dickkopf-related protein 1 (Homo sapiens) (O94907 whole entry, looked up): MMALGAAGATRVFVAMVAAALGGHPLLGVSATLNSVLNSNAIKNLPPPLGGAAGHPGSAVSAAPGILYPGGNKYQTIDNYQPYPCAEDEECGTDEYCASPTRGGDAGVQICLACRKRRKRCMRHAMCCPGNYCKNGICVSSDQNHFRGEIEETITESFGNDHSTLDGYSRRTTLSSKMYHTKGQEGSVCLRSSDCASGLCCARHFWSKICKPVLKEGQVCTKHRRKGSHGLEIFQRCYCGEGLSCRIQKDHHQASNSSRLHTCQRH
Chain of Fibroblast growth factor 10 (Homo sapiens) (O15520 whole entry, looked up): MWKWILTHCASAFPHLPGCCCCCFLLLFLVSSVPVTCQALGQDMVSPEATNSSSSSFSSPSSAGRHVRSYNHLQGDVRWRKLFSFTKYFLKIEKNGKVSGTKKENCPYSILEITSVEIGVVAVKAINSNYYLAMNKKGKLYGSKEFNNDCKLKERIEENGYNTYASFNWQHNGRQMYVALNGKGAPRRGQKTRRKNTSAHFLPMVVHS
Chain of Torsin-1A-interacting protein 1 (Homo sapiens) (Q5JTV8 whole entry, looked up): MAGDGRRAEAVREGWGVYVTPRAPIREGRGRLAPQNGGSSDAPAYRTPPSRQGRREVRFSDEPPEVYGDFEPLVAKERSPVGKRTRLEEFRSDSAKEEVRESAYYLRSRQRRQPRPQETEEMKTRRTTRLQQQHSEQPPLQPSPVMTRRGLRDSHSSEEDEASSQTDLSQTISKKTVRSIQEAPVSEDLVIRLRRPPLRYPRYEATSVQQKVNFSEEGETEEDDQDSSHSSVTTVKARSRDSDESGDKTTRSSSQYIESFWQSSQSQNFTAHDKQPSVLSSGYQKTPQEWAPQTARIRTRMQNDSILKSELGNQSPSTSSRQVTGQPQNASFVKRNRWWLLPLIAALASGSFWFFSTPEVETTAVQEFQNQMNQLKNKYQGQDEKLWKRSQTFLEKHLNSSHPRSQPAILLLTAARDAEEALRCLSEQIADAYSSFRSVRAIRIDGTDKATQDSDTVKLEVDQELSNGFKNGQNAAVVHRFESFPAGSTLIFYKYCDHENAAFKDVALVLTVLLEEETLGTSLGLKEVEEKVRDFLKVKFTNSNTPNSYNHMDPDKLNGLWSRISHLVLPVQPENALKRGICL
Chain of Alpha-bungarotoxin (Bungarus multicinctus) (P60615 whole entry, looked up): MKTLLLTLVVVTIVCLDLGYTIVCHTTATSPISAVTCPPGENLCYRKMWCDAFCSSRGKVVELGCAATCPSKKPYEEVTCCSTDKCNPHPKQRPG
Chain of Follistatin-related protein 3 (Homo sapiens) (O95633 whole entry, looked up): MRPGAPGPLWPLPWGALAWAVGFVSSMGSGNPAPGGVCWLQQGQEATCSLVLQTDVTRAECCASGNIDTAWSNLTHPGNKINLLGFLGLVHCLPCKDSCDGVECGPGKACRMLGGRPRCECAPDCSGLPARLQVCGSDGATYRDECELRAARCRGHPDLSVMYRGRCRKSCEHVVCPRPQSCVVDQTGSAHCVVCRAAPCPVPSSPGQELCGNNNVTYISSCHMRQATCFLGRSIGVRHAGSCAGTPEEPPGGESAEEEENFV

On to `COC(=O)C1=C(C)N(Cc2ccccc2)[C@]23O[C@](C(=O)OC)(C(=O)N2[C@@H]1c1ccccc1)[C@H]1C(=O)N(c2ccccc2)C(=O)[C@H]13`, for which the composite z-score in experiment [1] is 0.224 and 0.295; in [2], -0.0965 and 0.134; in experiment [3], -0.362 and -0.418; in experiment [5] it was 0.775 and 1.09; in [6], 0.989 and 0.463; in experiment [7], 0.367 and 0.392. Besides, the composite z-score in experiment [8] was 0.514 and 0.835; in [9], 0.629 and 0.666; in experiment [10], 0.111 and -0.155; in [11] it was -0.167 and 0.131; in [13], 0.688 and 0.613; in experiment [14], 0.361 and -0.212. In addition, the composite z-score in experiment [15] is -0.298 and -0.362; in experiment [16], -0.197 and -0.0882; in [17], -0.304 and -0.0066; in experiment [18], -0.341 and 0.0299; in [19], -0.233 and 0.633; in experiment [20], 1.34 and 1.08. Moreover, the z-score is 0.0537 (inactive) and -0.654 (inactive) in experiment [4]; -0.716 and -0.479 in experiment [12].

`CC(C)=NO[C@@H](C)c1cc(-c2c(C)cc(C)cc2C)no1`: the composite z-score in experiment [1] was 0.624; in experiment [2] it was -0.0037; in experiment [3] it was 0.0373; in experiment [5], 0.0369; in experiment [6], -0.166; in [7], -0.0855. Moreover, the composite z-score in experiment [8] was -0.234; in experiment [9], -0.289; in experiment [10], 0.952; in experiment [11] it was -0.379; in [13], 0.192; in [14], -0.35. Moreover, the composite z-score in experiment [15] was -0.264; in experiment [16] it was -0.152; in [17], 0.0899; in [18] it was -0.242; in experiment [19] it was 0.1; in experiment [20], 0.282. The z-score in experiment [4] was -1.47 (inactive); in experiment [12], -0.527.

In the case of `CCOC(=O)[C@H](CC(C)C)NC(=O)CCC1CC(OC(=O)NCc2cccc3ccccc23)CC2(CCCC(COC(=O)NCc3ccccc3)O2)O1` (stereo not given in full), the composite z-score in [1] was 0.929; in [2] it was -0.299; in experiment [3] it was -0.103; in experiment [5], -0.242; in experiment [6], -0.97; in experiment [7] it was -0.152. For the same compound, the composite z-score in experiment [8] was -0.499; in [9], -0.311; in [10] it was 0.493; in [11] it was -0.931; in [13] it was -0.0479; in experiment [14], -0.195. Also, the composite z-score in [15] was -0.559; in experiment [16] it was -0.152; in [17] it was -0.282; in experiment [18] it was -0.0029; in [19] it was -0.61; in [20], -0.274. The z-score in [4] was -2.18 (inactive); in experiment [12], -0.132.

Regarding `Cc1ccc(S(=O)(=O)OC[C@@H]2CN3[C@@H](CC[C@@H](C)[C@@H]3c3ccc(Br)cc3)C(=O)O2)cc1`, the composite z-score in [1] is 0.257 and 0.321; in experiment [2], 0.151 and 0.128; in experiment [3], -0.234 and -0.289; in experiment [5], 0.0993 and 0.625; in [6] it was 0.0442 and 0.372; in [7], 0.352 and 0.49. The composite z-score in experiment [8] was 0.0546 and 0.262; in experiment [9] it was 0.235 and 0.46; in experiment [10], 0.758 and 0.354; in experiment [11], 0.574 and 0.644; in experiment [13], 0.57 and 0.483; in experiment [14], 0.192 and 0.679. Moreover, the composite z-score in [15] is 0.2 and -0.302; in experiment [16], -0.0704 and 0.0194; in experiment [17], -0.237 and -0.16; in experiment [18] it was -0.172 and -0.0898; in [19], 0.301 and 0.359; in experiment [20], 0.153 and 0.448. The z-score in experiment [4] was 0.479 (inactive) and 0.402 (inactive); in [12] it was -0.796 and -0.729.

`C=C[C@H](OC)[C@@H](O)c1ccc(OCCO)cc1`: the composite z-score was 0.972 and 1.8 in experiment [1]; -0.458 and -0.428 in experiment [2]; 0.915 and 0.789 in [3]; -1.07 and -0.623 in experiment [5]; -1.69 and -0.885 in experiment [6]; -2.13 and -1.16 in experiment [7]. The composite z-score in experiment [8] was -1.95 and -1.72; in experiment [9], -1.55 and -0.654; in experiment [10] it was -0.731 and -1.25; in experiment [11], -1.76 and -0.748; in [13] it was -1.51 and -1.36; in experiment [14] it was -1.51 and -0.219. Besides, the composite z-score in experiment [15] was -0.045 and -0.319; in experiment [16] it was -0.262 and -0.213; in experiment [17] it was -0.276 and -0.221; in [18] it was -0.674 and -0.402; in experiment [19], 0.376 and -0.199; in [20] it was -1.55 and -1.04. Moreover, the z-score is -0.957 (inactive) and -0.233 (inactive) in experiment [4]; -0.142 and 1.09 in experiment [12].

Consider `COC(=O)c1c2oc(c1C(=O)OC)C(=O)N[C@@H](Cc1ccccc1)Cn1cc(nn1)C1(CCCCC1)NC(=O)N[C@H](CO)CC2`, for which the composite z-score was 0.582 and 0.45 in experiment [1]; 0.407 and -0.327 in [2]; -0.287 and -0.366 in experiment [3]; 1.16 and 0.505 in experiment [5]; 0.86 and 0.41 in [6]; 0.158 and 0.198 in experiment [7]. In addition, the composite z-score was 0.794 and 0.388 in experiment [8]; 0.749 and 0.194 in experiment [9]; 0.728 and -0.0236 in [10]; 0.773 and 0.664 in experiment [11]; 0.564 and 0.328 in experiment [13]; 0.0754 and -0.157 in [14]. Besides, the composite z-score in experiment [15] was 0.0102 and -0.607; in experiment [16] it was -0.0403 and -0.0924; in experiment [17], 0.0684 and -0.0904; in experiment [18], -0.0604 and 0.149; in experiment [19], 2.36 and 0.399; in [20], 1.53 and 0.281. The z-score in experiment [4] is -0.55 (inactive) and -1.56 (inactive); in experiment [12] it was -0.16 and -0.583.

Values taken from PubChem BioAssay.
